# Bioassay records from PubChem BioAssay.
# BoNT-A LC inh2 = blocks Botulinum neurotoxin A light chain protease. inhibition, % at 10 µM. 0.17% of 360,000 active. multiplex microsphere protease substrate cleavage, flow cytometry; note: plate controls were buffer without enzyme for full effect and enzyme alone for no effect
# MazEF act = increases E. coli MazEF RNase cleavage of RNA; 0.32% of 350,000 active; FAM/BHQ RNA-DNA oligo cleavage fluorescence, 5 h; activation, % at 20 µM; P0AE70; in the data active = activation above about 50%
# Target sequence (P0AE70 whole entry, looked up): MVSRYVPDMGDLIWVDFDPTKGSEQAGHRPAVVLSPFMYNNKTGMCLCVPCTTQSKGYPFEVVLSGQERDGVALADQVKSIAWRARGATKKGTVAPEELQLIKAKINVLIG
# BoNT-F LC inh = inhibitors of Botulinum neurotoxin F light chain protease; Multiplex microsphere protease cleavage assay, flow cytometry; inhibition, % at 10 µM; 0.22% of 360,000 active; in the data active = inhibition above about 35%, passing the limit was not always enough; inconclusive = no clear call, values can overlap the other calls; note: plate controls were buffer without enzyme for full effect and enzyme alone for no effect
# Anthrax LF prot = blocks Bacillus anthracis lethal factor protease. multiplex microsphere protease cleavage assay, LF. inhibition, % at 10 µM. 0.12% of 360,000 active. AID 588501; note: plate controls were buffer without enzyme for full effect and enzyme alone for no effect
# Bead autofluor = flagged as autofluorescent in microsphere protease counterscreen. compound autofluorescence counterscreen, microsphere flow cytometry; active compounds read high. fluorescence intensity (no concentration beside the values). 3.1% of 360,000 active; in the data active = fluorescence intensity above about 16000; inconclusive = no clear call, values can overlap the other calls
# * = called active by the depositor; ? = inconclusive; . = not tested or not shown. Shown are actives, neighbours in structure and some others; about 3.7% of the full set was active somewhere. Cut-off read from the data, not from the text of the source, unless noted: active = inhibition above about 30%; inconclusive = no clear call, values can overlap the other calls; inactive = below that.
SMILES,BoNT-A LC inh2,MazEF act,BoNT-F LC inh,Anthrax LF prot,Bead autofluor
COc1ccccc1-c1nnc2sc(COc3ccccc3)nn12,8,4,11,-12,20024*
COc1ccccc1-c1nc2ccccc2c(=O)n1NC(=O)c1cccs1,0,6,-2,-1,2548
Cc1ccc2c(c1)N(CCC(=O)NCC1COc3ccccc3O1)C(=O)CO2 (stereo not given),1,-1,3,-6,21396*
CN(CC(=O)Nc1ccc(N2CCOCC2)cc1)C(=O)c1cccc(Cl)c1Cl,0,6,-2,-2,5648
CC(C)n1c(SCC(=O)NCc2ccco2)nnc1C1CC1,0,1,-3,1,5948
CCN(CCNC(=O)C1CCCN(Cc2nc(-c3ccc(OC)cc3)oc2C)C1)c1ccccc1 (stereo not given),-1,-1,-5,-2,21170*
O=C(c1cc(Cl)ccc1O)N1CCN(S(=O)(=O)c2cccs2)CC1,1,0,13,-3,5497
COc1ccccc1N1CCN(CC(=O)Nc2ccccc2C(=O)NC(C)c2ccccc2)CC1 (stereo not given),0,-6,-4,-5,4077
CCOC(=O)C1(CCOc2ccccc2)CCN(Cc2ccc(OCC)c(CO)c2)CC1,-2,0,?,-6,3562
O=C(O)CCC(=O)N1CCc2cc(S(=O)(=O)N3CCCCC3)ccc21,0,0,4,1,10902
COC(=O)CSc1nc2cc(C)cc(C)c2cc1C#N,3,131*,8,1,4463
Cc1ccc2c(Cl)c(C(=O)NCc3cccnc3)sc2c1,?,-4,0,2,20230*
COc1ccccc1-c1c(C)oc2c(CN3CCN(C)CC3)c(O)ccc2c1=O,?,6,-2,-2,21100*
Cc1oc(-c2cccc(Cl)c2)nc1CN1CCC(C(=O)NCc2cccnc2)CC1,1,5,-2,-6,22980*
C=CCSc1n[nH]c(-c2ccc(OCCCC)cc2)n1,-2,-2,-4,-2,16907*
CCn1c(=O)c(C(=O)NCc2ccccc2)c(O)c2ccccc21,-1,-13,7,48*,3293
C=CCNc1ncnc2c1ncn2[C@H]1CN(Cc2ccco2)C[C@@H](CO)O1,0,.,-1,-4,3927
Cc1ccc(OC(=O)CCC(=O)OCCCC(F)(F)C(F)(F)F)cc1,-2,-1,-4,-1,24380*
O=C(COC(=O)CNC(=O)C12CC3CC(CC(C3)C1)C2)Nc1ccccc1,?,3,11,-16,19773*
O=C(Cc1ccc(F)cc1)c1ccc(O)cc1O,1,1,1,-1,19761*
O=C(O)C1C(c2ccccc2)C(C(=O)N2CCOCC2)C1c1ccccc1 (stereo not given),0,5,3,-5,9507
S=C1SCCCN1Cc1ccc(Cl)cc1,0,0,-6,-3,4054
O=C(CN(Cc1cccs1)C(=O)CN1C(=O)COc2ccccc21)NCc1ccco1,7,4,7,-6,19004*
Cc1cccc(N=Nc2c(N)n[nH]c2-c2ccc(Cl)cc2)c1,1,-8,-2,-6,20404*
CC(C)(C)/C(O)=C(/C#N)c1nc2ccccc2[nH]1,?,10,-6,-1,23471*
SMILES,BoNT-A LC inh2,MazEF act,BoNT-F LC inh,Anthrax LF prot,Bead autofluor
Cn1c(=O)cc(OCCCC(=O)Nc2ccccn2)c2ccccc21,1,4,0,-2,22529*
CCOc1ccc(Nc2nc3c(C)cccc3cc2C#N)cc1,-2,19,?,-9,4651
Cc1ccc2nc3c(nc2c1)-c1ccccc1C3=O,0,17,0,1,23481*
C=CCn1c(SCC(=O)Nc2ccc3c(c2)OCO3)nnc1-c1cc(Br)ccc1O,-1,3,-6,-4,24540*
c1ccc(-c2nc3nc4ccccc4nc3n2CC2CCCO2)cc1 (stereo not given),1,11,4,-4,4262
Clc1cccc(OCCN2CCOCC2)c1,0,-4,-3,-2,16577*
O=C(NNC(=O)c1ccc(SCC2CCCO2)c([N+](=O)[O-])c1)c1ccc(Cl)c([N+](=O)[O-])c1 (stereo not given),6,-6,5,-1,21281*
Cc1ccc(N(CC(=O)N2CCN(C3CCCCC3)CC2)S(=O)(=O)c2cccnc2)cc1,?,-7,1,1,21207*
CCNc1oc(-c2ccc(OC)cc2)nc1S(=O)(=O)c1ccc(Br)cc1,?,-12,-7,-1,21449*
O=C(NCCCn1ccnc1)c1cc2c(s1)CCCCC2,-5,9,-9,0,25451*
COc1ccc(NC(=O)NS(=O)(=O)c2ccc(C)cc2)cn1,2,-60,17,4,2714
COc1ccc(Cl)cc1S(=O)(=O)NC(C)C(=O)NCCN1CCOCC1 (stereo not given),0,3,1,4,3643
CC(C)(C)CC(=O)NC(=S)Nc1ccccc1C(F)(F)F,-3,-6,-3,-1,24827*
COC(=O)c1ccc2c(=O)[nH]c(COC(=O)c3c(-c4ccccc4Cl)noc3C)nc2c1,0,-1,-7,0,6284
CN(C)C(CNC(=O)C1CCN(S(=O)(=O)c2ccc(Cl)cc2)CC1)c1ccccc1 (stereo not given),2,6,20,2,4443
O=c1c(-c2nnc(SCc3ccc(Cl)cc3Cl)o2)cccn1Cc1ccccc1,?,-4,-1,0,22041*
COc1ccc(S(=O)(=O)N2CCCC(C(F)(F)F)C2)cc1 (stereo not given),-1,6,-6,-2,4444
COc1cc(/C=C2/C(=O)N(C)C(=S)N2C)ccc1OCc1cccc(F)c1,2,66*,16,-1,4116
c1csc(-c2nnc3ccccn23)c1,?,4,9,-4,18537*
CCn1cc(C(=O)OCC(=O)Nc2cccc(S(=O)(=O)N3CCOCC3)c2)c(=O)c2ccc(C)nc21,?,-15,-1,0,16363*
COc1ccc(C2C3=C(CC(C)(C)CC3=O)Nc3c2c(=O)[nH]c(=O)n3Cc2ccccc2)cc1OC (stereo not given),-1,-6,-4,-2,23655*
O=C(CSc1nnc(-c2cccc(Cl)c2)o1)Nc1ccc2c(c1)OCCO2,?,0,-1,-5,22299*
Cc1ccc(-n2ccnc2SCC(=O)c2c(N)n(C3CC3)c(=O)[nH]c2=O)cc1C,0,-3,-6,-1,5378
O=C(CSCC(=O)N1CCCCC1)OCC(=O)c1c[nH]c2ccccc12,33*,9,18,47*,16086
COc1nn(CC(=O)N2N=C(C(F)F)CC2(O)C(F)F)cc1[N+](=O)[O-] (stereo not given),-3,5,-4,-3,23495*
SMILES,BoNT-A LC inh2,MazEF act,BoNT-F LC inh,Anthrax LF prot,Bead autofluor
COc1cc(-c2noc(C)c2C(=O)NCCc2cccs2)cc(OC)c1OC,0,5,-7,-1,3555
O=C(CN1C(=O)NC2(CCSC2)C1=O)NCc1ccccc1 (stereo not given),-1,7,-6,5,3235
O=C(CC1C(=O)NCCN1CC(c1ccccc1)c1ccccc1)NC1CC1 (stereo not given),-1,-3,-4,-2,2728
O=C(Nc1ccc(Cl)cc1Cl)c1n[nH]c(Cn2cncn2)n1,?,6,-3,3,20568*
OCCc1c[nH]c2ccc(OCc3ccccc3)cc12,4,5,?,-12,3471
O=C/C(=C\Nc1ccccn1)c1nc2cc(Cl)ccc2o1,1,11,2,-5,3820
CCCN(c1ccc(OCC)cc1)S(=O)(=O)c1ccc2c(c1)CCN2C(=O)CCC(=O)O,-2,2,0,1,9170
Cc1ccc(N(C(=O)c2snc(C(N)=O)c2N)C(C(=O)NC2CCCC2)c2ccc(C)o2)cc1 (stereo not given),-1,5,-8,-2,4836
